In PubChem BioAssay (NCI):
About 83,000 compounds went through this panel and 20% of them were active in at least one assay; those are over-represented in the sample as a whole.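 Assay: single dose, 48 h. Readout: percent growth (0 = no net growth; negative = cell death). Active: <10.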 Activity calls are given as the source filed them.

Legend:
Assay in all cases: NCI-60 one-dose screen, 48 h (100 = growth as untreated, 0 = no growth, -100 = all killed)
Details in all cases: 10 µM unless noted
[1] = test system: NCI-H23 lung
[2] = test system: NCI-H226 lung
[3] = test system: NCI-H322M lung
[4] = test system: HOP-62 NSCLC
[5] = test system: NCI-H460 lung
[6] = test system: NCI-H522 lung
[7] = test system: A549/ATCC NSCLC
[8] = test system: 786-0 renal
[9] = test system: COLO 205 colon
[10] = test system: DU-145 prostate
[11] = test system: K-562 leukemia
[12] = test system: MALME-3M melanoma
[13] = test system: MDA-MB-231 breast
[14] = test system: RXF 393 renal
[15] = test system: SF-268 CNS
[16] = test system: SF-295 CNS
[17] = test system: SF-539 CNS
[18] = test system: UACC-257 melanoma
[19] = test system: M14 melanoma

Measured: growth

CSC1=N/C(=C\c2cccc(OCc3ccc(Cl)cc3)c2)C(=O)N1
inactive: [1] 82.8% | [2] 75% | [3] 87.2% | [4] 99.4% | [5] 81.3% | [6] 48% | [7] 83.4% | [8] 83.8% | [9] 82.8% | [10] 77.7% | [11] 81.7% | [12] 99% | [13] 99.8% | [14] 104% | [15] 85.3% | [16] 87.6% | [17] 99% | [18] 100% | [19] 88%

O=C(Nc1ccc(Br)cc1)c1ccc(Cl)c(Cl)c1
active: [16] 6.6%
inactive: [1] 26.2% | [2] 61.8% | [3] 42.3% | [4] 98.3% | [5] 14% | [6] 60.2% | [7] 63.4% | [8] 73.1% | [9] 83.9% | [10] 34.7% | [11] 12.9% | [12] 48.5% | [13] 56% | [14] 112% | [15] 73.6% | [17] 67.5% | [18] 102% | [19] 64.5%

CN(C)c1ccc(/C=C\c2cccc[n+]2C)cc1
active: [9] -35.6%
inactive: [1] 46.6% | [2] 67.7% | [3] 102% | [4] 48% | [5] 69.5% | [6] 30.5% | [7] 20.8% | [8] 69.3% | [10] 70.1% | [11] 21% | [12] 57.4% | [13] 73.4% | [14] 86.6% | [15] 26.7% | [16] 19% | [17] 58.9% | [18] 31.7% | [19] 69.6%

CN(C)c1ccc(C2(Cl)c3ccccc3N(C)c3ccccc32)cc1
inactive: [1] 44.2% | [2] 69.1% | [3] 75.9% | [4] 29.9% | [5] 36.9% | [6] 19% | [7] 60% | [8] 62.1% | [9] 43.1% | [10] 50.5% | [11] 51% | [12] 48.5% | [13] 69.1% | [14] 74% | [15] 18.2% | [16] 66.3% | [17] 86.9% | [18] 54.4% | [19] 53.4%

COc1ccc2c(c1)C1=NN(C(=O)CO)[C@H](c3ccc(OC(F)(F)F)cc3)[C@@H]1CC2
inactive: [1] 92.2% | [2] 84.5% | [3] 130% | [4] 97.4% | [5] 103% | [6] 82.6% | [7] 89.3% | [8] 103% | [9] 110% | [10] 105% | [11] 102% | [12] 101% | [13] 94.7% | [15] 94.8% | [16] 90.4% | [17] 93.2% | [18] 123% | [19] 115%
active: [14] -19.9%

c1ccc(-c2nnn(-c3ccccc3)n2)cc1
inactive: [1] 105% | [2] 91.4% | [3] 100% | [4] 95.8% | [5] 114% | [6] 89.7% | [7] 99.7% | [8] 104% | [9] 117% | [10] 127% | [11] 89.1% | [12] 115% | [13] 84.6% | [14] 102% | [15] 109% | [16] 106% | [17] 105% | [18] 103% | [19] 109%

CCCCCN(CCCCC)C(=O)C(CCC(=O)O)NC(=O)c1ccc(Cl)c(Cl)c1 (configuration not stated)
inactive: [1] 105% | [2] 92.6% | [3] 102% | [4] 102% | [5] 106% | [6] 110% | [7] 85% | [8] 106% | [9] 120% | [10] 113% | [11] 115% | [12] 104% | [13] 88.1% | [14] 106% | [15] 110% | [16] 110% | [17] 113% | [18] 111% | [19] 109%

CCN1C(=O)N(CC)C2C1NC(=O)N2/N=C/C=C/c1ccccc1 (configuration not stated)
inactive: [1] 64.5% | [2] 74.9% | [3] 63.8% | [4] 41.3% | [5] 24.4% | [7] 45.4% | [8] 33% | [9] 27.4% | [10] 68.1% | [11] 17% | [12] 50.6% | [13] 71.5% | [14] 32.3% | [15] 59.7% | [16] 34.9% | [17] 25% | [18] 35.8% | [19] 28.5%
active: [6] 2.08%
